We go through 40 compounds from PubChem BioAssay (NCATS).

Structures are written as SMILES. Inconclusive results are not listed. Active and inactive are the calls of the source. Calls come from the whole dose curve; as a rule, active = well fitted inhibition curve with a large enough effect; inconclusive = small, poorly fitted or top-dose-only effect; inactive = no such curve, though single readings can be large or run the other way.
Potency is the fitted concentration of half-maximal effect.

A short description of the assay: BET inhibitor-based combinations targeting novel dependencies in MECOM-rearranged (r) AML: OCI-AML3 cell line (AID 2202232).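 For viability (% of control): plate controls were DMSO vehicle wells for no effect and wells without cells for full effect.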 Note: nearly all actives have a fitted effect of over 35% in size. The following applies: CellTiter-Glo luminescence, 48 h; Potency: OCI-AML3 viability; series mostly up to 46 µM; viability (% of control): at the top concentration. The source says: Ecotropic viral insertion site 1 (EVI1) is located on chromosome 3q26.2 as part of the MECOM (MDS and EVI1 complex) locus. Under normal hematopoiesis, EVI1 is a regulator of hematopoietic stem cell maintenance and self-renewal and EVI1 levels decrease as the cells differentiate. In approximately 5-10% of de novo acute myeloid leukemia (AML) EVI1 is aberrantly expressed, including Chromosomal inv(3)(q21;q26.2) or t(3;3)(q21;q26.2) alterations (MECOM-r) that account for about 50% of AML with EVI1 overexpression 31. AMLs with high levels of EVI1 have a poor prognosis and an overall survival time averaging between 10-14 months. EVI1 overexpression confers resistance in leukemia cells, highlighting the need to develop new targeted therapies for EVI1 overexpressing AMLs.
Here, we performed an unbiased chemical drug screening by evaluating the single agent activity of a collection of 2,480 oncology-focused, approved and investigational drugs (NCATS Mechanism Interrogation Plates, MIPE v5.0) against a panel of seven AML cell lines. These included four MECOM-r cell-lines (AML-191, AML-194, UCSD-AML1 and HNT-34) and three non-MECOM-r AMLs (MV4-11, OCI-AML3 and SET-2). Exploiting the mechanistic redundancy built in the library, we identified target-level sensitivities in MECOM-r AML cells and relative activity as compared to other AML subtypes.
A collection of 2480 mechanistically annotated dugs (MIPE v5.0) was used to screen four 3q26.2 rearranged AML cell lines and three non-3q26.2 rearranged AML cell lines. This library purposely exploits redundancy by including multiple inhibitors of key onco-targets, while simultaneously encompassing mechanistic diversity, targeting more than 800 distinct mechanisms of action. Briefly, cells were seeded in 5 uL of growth media using a Multidrop Combi dispenser into 1536 well white polystyrene tissue culture treated plates (Corning) at a density of 500cells/well. For each cell-line, for each of the 2480 drugs in MIPE v5.0 library, an 11-point dose curve was generated via a 1536 pin-tool. Plates were incubated for 48 hr at standard incubator conditions, covered by a stainless steel gasketed lid to prevent evaporation. Cell viability was determined by luminescence based, Cell Titer Glo assay (Promega). In detail, 3 uL of Cell Titer Glo were added to each well and plates were incubated at room temperature for 15 min with a stainless-steel lid in place. Luminescence readings were taken using a Viewlux (PerkinElmer) with a 2 s exposure time per plate. Compound dose-response curves were normalized to DMSO and empty well controls on each plate. Quantitative drug activity data from dose-response curves was determined utilizing area Under the Curve (AUC) and Z-transformed AUC (Z-AUC, a mean-centering transformation applied to each individual cell-line screened).
Take `Cc1[nH]c2ccc(F)cc2c1-c1nc2c3cccnc3c3ncccc3c2[nH]1`: the Potency was 0.679 µM (active).
For `C[C@H](NC(=O)[C@@H](O)c1cc(F)cc(F)c1)C(=O)N[C@@H]1C(=O)N(C)c2ccccc2-c2ccccc21`, the “viability (% of control)” value is 103% (inactive).
The same measure, in the same setting: in the case of `CC(C)(C)C(=O)Oc1ccc2c(c1)nc(NC(=O)c1cccc([N+](=O)[O-])c1)n2CCCO` it was 105% (inactive).
Consider `CCCCc1oc2ccc(NS(C)(=O)=O)cc2c1C(=O)c1ccc(OCCCN(CCCC)CCCC)cc1`, for which the Potency was 14.8 µM (active).
As for `Cc1cnc(C(=O)O)c[n+]1[O-]`, the “viability (% of control)” value was 108% (inactive).
Take `Cc1ccc(Nc2nccc(N(C)c3ccc4c(C)n(C)nc4c3)n2)cc1S(N)(=O)=O`: the Potency is 16.6 µM (active).
For `C[C@H]1CN(C[C@H](Cc2ccccc2)C(=O)NCC(=O)O)CC[C@@]1(C)c1cccc(O)c1`, the “viability (% of control)” value was 123% (inactive).
On to `CC(C)c1cc(C(C)C)c(CC(=O)NS(=O)(=O)Oc2c(C(C)C)cccc2C(C)C)c(C(C)C)c1`, for which the Potency was 10.5 µM (active).
Regarding `COc1cc2c(Oc3ccc4[nH]c(C)cc4c3F)ncnc2cc1OCCCN1CCCC1`, the Potency is 13.2 µM (active).
`COc1cc(C(=O)NC2CCN(C)CC2)c(F)cc1Nc1ncc2c(n1)N(C1CCCC1)CC(F)(F)C(=O)N2C`: the Potency is 0.0468 µM (active).
In the case of `CCCCC(F)(F)[C@@]1(O)CC[C@H]2[C@H](CC(=O)[C@@H]2CCCCCCC(=O)O)O1`, the “viability (% of control)” value is 117% (inactive).
In the case of `Oc1ccc([C@@H]2Oc3ccc(O)cc3[C@@H]3CCC[C@@H]32)cc1`, the Potency is 16.6 µM (active).
Turning to `CCCOc1ccc(C(=O)OCCN(CC)CC)cc1N`, the “viability (% of control)” value is 101% (inactive).
`COc1cc2c(c(OC)c1OC)-c1ccc(OC)c(=O)cc1[C@@H](NC(C)=O)CC2`: the Potency was 0.0295 µM (active).
With `C[C@@H]1O[C@@H](O[C@@H]2\C=C/C=C\C=C/C=C\C[C@H](C)OC(=O)/C=C\[C@H]3O[C@@H]3C[C@H](O)C[C@]3(O)C[C@@H](O)[C@@H](C(=O)O)[C@H](C2)O3)[C@H](O)[C@H](N)[C@@H]1O`, the “viability (% of control)” value was 114% (inactive).
Consider `Cc1cn([C@@H]2C[C@@H](O)[C@H](CO)O2)c(=O)[nH]c1=O`, for which the “viability (% of control)” value is 89.4% (inactive).
In the case of `C[C@@H]1CN(Cc2ccc(F)cc2)[C@@H](C)CN1C(=O)c1cc2c(C(=O)C(=O)N(C)C)cn(C)c2cc1Cl`, the “viability (% of control)” value is 106% (inactive).
On to `Nc1nc2ccc(OC(F)(F)F)cc2s1`, for which the Potency is 20.9 µM (active).
With `CC1(C)CNc2cc(NC(=O)c3cccnc3NCc3ccncc3)ccc21`, the “viability (% of control)” value was 77.7% (inactive).
With `O=C(Nc1ccc2[nH]nc(-c3ccncc3)c2c1)[C@@H]1CCN(CC(=O)N2CCN(c3ccc(-c4ncccn4)cc3)CC2)C1`, the Potency is 0.235 µM (active).
Still for that read-out and setting: in the case of `Cc1cc(-c2ncc(CC(=O)Nc3ccc(-c4cnccn4)cn3)cc2C)ccn1` it was 8.33 µM (active).
In the case of `CCC(=O)O[C@]1(C(=O)SCF)[C@H](C)C[C@H]2[C@@H]3C[C@H](F)C4=CC(=O)C=C[C@]4(C)[C@@]3(F)[C@@H](O)C[C@@]21C`, the “viability (% of control)” value was 134% (inactive).
For `CC1(C)CN(C(=O)c2ccc(-c3cccc4nc(NC(=O)C5CC5)nn34)cc2)C1`, the “viability (% of control)” value is 78.6% (inactive).
For `CC[C@H]1CN2CCc3cc(OC)c(OC)cc3[C@@H]2C[C@@H]1C[C@H]1NCCc2cc(OC)c(OC)cc21`, the Potency is 0.468 µM (active).
Consider `COc1ccc2nc3n[nH]c(C)c3c(NCCOCCO)c2c1`, for which the “viability (% of control)” value is 131% (inactive).
For the compound `COc1ccc(-c2ccc3c(N4CCOCC4)nc(N4C[C@@H](C)O[C@@H](C)C4)nc3n2)cc1CO`, the Potency was 1.18 µM (active).
For `Nc1nc(NCCNc2ncc(-n3ccnc3)c(-c3ccc(Cl)cc3Cl)n2)ccc1[N+](=O)[O-]`, the “viability (% of control)” value was 163% (inactive).
As to `c1cn2cc(-c3ccc4cn[nH]c4c3)nc(Nc3ccc(N4CCOCC4)cc3)c2n1`, the Potency was 5.25 µM (active).
Same read-out and setting: in the case of `Nc1ncnc2c1c(-c1cnc3[nH]ccc3c1)nn2C1CCCC1` it was 4.17 µM (active).
As for `Cc1ccc(C(=O)c2cc(O)c(O)c([N+](=O)[O-])c2)cc1`, the “viability (% of control)” value is 93.3% (inactive).
With `Cc1ccc(S(=O)(=O)Cc2nc(-c3ccc(C(=O)NCc4cccnc4)cc3)oc2C)cc1`, the Potency was 0.0118 µM (active).
As to `CCN1CCN(C(=O)N[C@@H](C(=O)N[C@@H]2C(=O)N3C(C(=O)O)=C(CSc4nnnn4C)CS[C@H]23)c2ccc(O)cc2)C(=O)C1=O`, the “viability (% of control)” value is 33.8% (inactive).
On the same count and under the same terms, in the case of `Cc1c(C(=O)Nc2ccc(N3C[C@@H](C)O[C@@H](C)C3)nc2)cccc1-c1ccc(OC(F)(F)F)cc1` it was 108% (inactive).
`O=C(Nc1ccc(Oc2ccnc3[nH]ccc23)c(F)c1)c1cccn(-c2ccc(F)cc2)c1=O`: the Potency was 13.2 µM (active).
Same read-out and setting: in the case of `Cc1cc(Nc2nc(N[C@@H](C)c3ccc(F)cc3)c(C#N)cc2F)n[nH]1` it was 0.525 µM (active); in that of `COc1cc(C(=O)NC2CCN(C)CC2)ccc1Nc1ncc2c(n1)N(C1CCCC1)CCC(=O)N2C(C)C`, 14.8 µM (active).
Regarding `CC[C@H](NC(C)C)[C@H](O)c1ccc(O)c2[nH]c(=O)ccc12`, the “viability (% of control)” value was 115% (inactive).
The same measure, in the same setting: in the case of `O=C(CN1C(=O)C2(CCCC2)NC[C@H]1c1cc(F)cc(F)c1)Nc1ccc2c(c1)C[C@@]1(C2)C(=O)Nc2ncccc21` it was 105% (inactive).
Turning to `COCCOc1ccc2c(c1)ncn2-c1ccc2cccc(N3CCC(N)CC3)c2n1`, the Potency is 9.34 µM (active).
On the same count and under the same terms, in the case of `NCCCCCC(=O)O` it was 0.0037 µM (active).
